PubChem BioAssay (NCATS)
Several values for one entry are separate records, joined by “and”; a condition that tells them apart may be missing. Equal values may be shown once. Results filed as inconclusive are left out. Activity calls are given as the source filed them. Unless noted, calls follow the shape of the dose curve; as a rule, active = well fitted curve in the direction sought with a large enough effect; inconclusive = small, poorly fitted or top-dose-only effect, or another doubt; inactive = no such curve, though single readings can be large; an effect the other way counts as inactive or inconclusive.

Legend:
[1] = target: Voltage-gated inwardly rectifying potassium channel KCNH2 (Homo sapiens) (UniProt Q12809); experiment: qHTS Assay for Small Molecule Inhibitors of the Human hERG Channel Activity (AID 588834);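 also: lower thallium flux fluorescence means stronger hERG block; nearly all actives have a fitted effect of over 50% in size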; also: potency is read from the fitted curve at half-maximal effect
Method in brief: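 Step 1: BacMam hERG transduction of U2OS, 4 hrs RT. Step 2: overnight 37 °C, plate 2000 cells/well, 4 hr. Step 3: FluxOR load, compound 10 min, stimulate, read fluorescence.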

[2] = target: Luciferin 4-monooxygenase (Photinus pyralis) (UniProt P08659); experiment: Biochemical firefly luciferase enzyme assay for NPC (AID 624030);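 also: purified P. pyralis luciferase at 10 nM with luciferin and ATP substrate; 0% = DMSO and -100% = full luciferase inhibition by PTC124 control; nearly all actives have a fitted effect of over 70% in size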
Method in brief: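 Direct inhibition of firefly luciferase enzyme (10 nM final, 50 mM Tris Acetate) assessed by luminescence within 5 minutes. Percent activity scaled between DMSO and PTC124 positive control, with concentration-effect curves classified by fit quality and response.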

[3] = S16 Schwann cell viability assay (CellTiter-Glo assay) (AID 624031);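 also: native untransfected S16 rat Schwann cells; cellular ATP luminescence as a viability measure; plate controls were DMSO-treated cells for no effect and cell-free wells for full effect; nearly all actives have a fitted effect of over 70% in size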
Method in brief: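 Following overnight culture in 10% FBS DMEM, parental S16 rat Schwann cells are dosed for 24 h at 37 °C. Viability is read as CellTiter-Glo luminescence and expressed as % activity relative to DMSO (0%) and no-cell wells.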

[4] = S16 Schwann cell PMP22 intronic element firefly luciferase assay (AID 624032); also: nearly all actives have a fitted effect of over 30% in size; also: potency is read from the fitted curve at half-maximal effect
Method in brief: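 Luciferase reporter of PMP22 intronic-element expression in stably transfected S16 rat Schwann cells, read by ONE-Glo luminescence after 24 h compound exposure at 37 C. Activity scaled between DMSO (0%) and positive-control PTC124; concentration-effect curves quality-classified.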

[5] = S16 Schwann cell PMP22 intronic element beta-lactamase assay (AID 624044; calls by dose curve; also: nearly all actives have a fitted effect of over 15% in size; also: potency is read from the fitted curve at half-maximal effect)
Method in brief: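 Beta-lactamase reporter under a PMP22 intronic regulatory element in stable S16 rat Schwann cells; 24 h compound exposure. 460 nm blue signal normalized between DMSO (0%) and potassium clavulanate, with 535 nm FRET tracking viability; curves classed by r2 and response.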

[6] = target: Glutaminase kidney isoform, mitochondrial (Homo sapiens) (UniProt O94925); experiment: qHTS for Inhibitors of Glutaminase (GLS): LOPAC Validation (AID 624146);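 also: glutamate product detected by oxidase and peroxidase coupled Amplex red fluorescence gain; % is scaled to controls: 0 for no effect and ±100 for the full control effect; nearly all actives have a fitted effect of over 60% in size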
Method in brief: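 Two-point fluorescence kinetic (t0, 30 min RT) for hKGA; glutamate detected via glutamate oxidase–HRP–Amplex Red. Substrate: 1 mM L-glutamine solution; buffer 45 mM KH2PO4, pH 8.2.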

[7] = qHTS of Trypanosoma Brucei Inhibitors: LOPAC Validation (AID 624147); also: 0% is about no effect
Method in brief: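 Glycolytic pyruvate kinase of T. brucei was incubated with substrate, test compound and 130 uM ADP for 45 minutes at room temperature. Luminescent Kinase-Glo Plus signal was measured after 10 minutes.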

[8] = target: Glucagon-like peptide 1 receptor (Homo sapiens) (UniProt P43220); experiment: qHTS of GLP-1 Receptor Agonists: LOPAC Validation (AID 624148);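 also: luminescence from a luciferase reporter switched on by cAMP; 0% is about no effect; higher luminescence signal means agonism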
Method in brief: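 Agonism scored as increased luciferase luminescence driven by cAMP in HEK293 clones carrying GLP-1R. Cells settled 12 hours, received compound for 4-6 hr at 37 deg C, 5% CO2, and were read after 12 min detection reagent at RT.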

[9] = qHTS of Nrf2 Activators: LOPAC Validation (AID 624149); also: 0% is about no effect
Method in brief: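 Luciferase signal from ARE activation, read with Steady-Glo after 30 min at room temperature. Compounds were pin-transferred onto AREc32_Fluc cells (1000/well, OPTI-MEM/5% FBS, seeded overnight) and left 24 hr at 37 deg C.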

[10] = HTS Assay for Allosteric Antagonists of the Human D2 Dopamine Receptor: Hit Validation in HTRF (AID 624455);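 also: stable D1 dopamine receptor cell line scored for blocking the D1 response; % is scaled to controls: 0 for no effect and ±100 for the full control effect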
Method in brief: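 Inhibition of the D1-mediated response was measured by HTRF. Cells used were a line stably expressing the D1 dopamine receptor.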

[11] = qHTS assay for small molecule activators of the nuclear factor-kappa B (NF-kB) signaling pathway (AID 651749; active = well fitted activation curve with a large enough effect in the signal ratio; the % refers to the signal ratio; also: % of control where 0% means no effect); conditions: NF-kB-bla ME-180 cells, beta-lactamase FRET ratio, 16 h; stronger effect = higher value
Method in brief: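 Activation measured after 16 hr compound treatment at 37C, 5% CO2, of 2,000 ME-180 cells/well stably expressing an NF-kB response element–driven beta-lactamase reporter, via FRET-disruption fluorescence.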

[12] = qHTS assay for small molecule agonists of the antioxidant response element (ARE) signaling pathway (AID 651741; active = well fitted activation curve with a large enough effect in the signal ratio; the % refers to the signal ratio; also: potency is read from the fitted curve at half-maximal effect)
Method in brief: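 Beta-lactamase reporter under ARE control in HepG2 cells, 2,000 per well, was induced by 16 h compound treatment at 37 C. Read-out was fluorescence from LiveBLAzer B/G FRET substrate after 2 h at room temperature.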

[13] = Cytotoxicity counterscreen for NFkB agonists and antagonists (AID 624476);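 also: potency is read from the fitted curve at half-maximal effect; cells exposed to compound for 48 hours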
[14] = qHTS Assay for Identification of Small Molecule Agonists for NFkB Signaling Pathway. (AID 624478);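 also: compounds tested together with TNF alpha at its EC50 of 10 pM; 0% is about no effect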
Method in brief: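 Compounds were added with 10 pM TNF alpha (EC50 level) to ME-180 NFkB-bla cells in low-serum Opti-MEM and incubated 5 hrs at 37 C. Beta-lactamase FRET read-out used 405 nm excitation and 460 and 530 nm emission.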

[15] = qHTS Assay for Identification of Small Molecule Antagonists for NFkB Signaling Pathway. (AID 624479; calls by dose curve;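 also: pathway stimulated with TNF alpha; potency is read from the fitted curve at half-maximal effect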)
[16] = Cell Proliferation Assay against the TMD8 Cell Line (AID 651645); conditions: TMD8 DLBCL cell line proliferation/viability; at 46.1 µM (top of the series);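 also: cells exposed to compound for 48 h before reading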
Method in brief: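 500 TMD8 cells/well, RPMI + Glutamax, no phenol red, 5% FBS; cpd added immediately; 48 h, 37C, 5% CO2; CellTiter-Glo, luminescence. Controls: DMSO = 100%, bortezomib 9.2 uM final = 0%.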

[17] = Cell Proliferation Assay against the HBL1 Cell Line (AID 651646); conditions: HBL1 DLBCL cells; at 46.1 µM (top of the series);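 also: cells exposed to compound for 48 h before reading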
Method in brief: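 CellTiter-Glo luminescence after 48 h compound exposure at 37C gives percent activity, with DMSO as 100% and 9.2 uM bortezomib final as 0%. Cells: 500 log-phase HBL1 per well, RPMI plus 5% FBS.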

Sequence of Luciferin 4-monooxygenase (Photinus pyralis) (P08659 whole entry, looked up): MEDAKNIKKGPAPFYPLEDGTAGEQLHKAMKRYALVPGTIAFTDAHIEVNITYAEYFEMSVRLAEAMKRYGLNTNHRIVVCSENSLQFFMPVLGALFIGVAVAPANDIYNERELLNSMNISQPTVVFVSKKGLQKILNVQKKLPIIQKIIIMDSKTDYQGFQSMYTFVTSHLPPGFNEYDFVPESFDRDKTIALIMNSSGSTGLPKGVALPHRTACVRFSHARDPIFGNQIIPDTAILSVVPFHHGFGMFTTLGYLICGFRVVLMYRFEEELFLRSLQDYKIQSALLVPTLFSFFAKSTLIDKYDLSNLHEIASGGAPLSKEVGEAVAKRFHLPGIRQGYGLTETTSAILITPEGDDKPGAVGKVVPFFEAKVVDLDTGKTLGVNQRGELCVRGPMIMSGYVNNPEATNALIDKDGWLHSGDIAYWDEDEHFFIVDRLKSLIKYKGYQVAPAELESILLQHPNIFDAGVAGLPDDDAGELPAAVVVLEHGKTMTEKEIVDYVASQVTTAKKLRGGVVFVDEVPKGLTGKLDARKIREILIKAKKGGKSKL
Sequence of Glucagon-like peptide 1 receptor (Homo sapiens) (P43220 whole entry, looked up): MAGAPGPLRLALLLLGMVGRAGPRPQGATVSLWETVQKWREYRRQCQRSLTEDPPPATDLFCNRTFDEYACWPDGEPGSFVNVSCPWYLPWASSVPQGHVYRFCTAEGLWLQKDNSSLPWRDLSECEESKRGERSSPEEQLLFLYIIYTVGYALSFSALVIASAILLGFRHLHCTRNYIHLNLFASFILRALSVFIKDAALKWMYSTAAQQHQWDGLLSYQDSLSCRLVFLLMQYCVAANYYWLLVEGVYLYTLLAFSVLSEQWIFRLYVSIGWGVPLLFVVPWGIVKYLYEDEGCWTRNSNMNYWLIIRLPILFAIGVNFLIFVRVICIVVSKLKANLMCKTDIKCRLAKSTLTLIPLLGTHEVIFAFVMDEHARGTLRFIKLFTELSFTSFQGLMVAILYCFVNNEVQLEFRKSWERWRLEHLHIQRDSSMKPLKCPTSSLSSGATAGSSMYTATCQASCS
Sequence of Voltage-gated inwardly rectifying potassium channel KCNH2 (Homo sapiens) (Q12809 whole entry, looked up): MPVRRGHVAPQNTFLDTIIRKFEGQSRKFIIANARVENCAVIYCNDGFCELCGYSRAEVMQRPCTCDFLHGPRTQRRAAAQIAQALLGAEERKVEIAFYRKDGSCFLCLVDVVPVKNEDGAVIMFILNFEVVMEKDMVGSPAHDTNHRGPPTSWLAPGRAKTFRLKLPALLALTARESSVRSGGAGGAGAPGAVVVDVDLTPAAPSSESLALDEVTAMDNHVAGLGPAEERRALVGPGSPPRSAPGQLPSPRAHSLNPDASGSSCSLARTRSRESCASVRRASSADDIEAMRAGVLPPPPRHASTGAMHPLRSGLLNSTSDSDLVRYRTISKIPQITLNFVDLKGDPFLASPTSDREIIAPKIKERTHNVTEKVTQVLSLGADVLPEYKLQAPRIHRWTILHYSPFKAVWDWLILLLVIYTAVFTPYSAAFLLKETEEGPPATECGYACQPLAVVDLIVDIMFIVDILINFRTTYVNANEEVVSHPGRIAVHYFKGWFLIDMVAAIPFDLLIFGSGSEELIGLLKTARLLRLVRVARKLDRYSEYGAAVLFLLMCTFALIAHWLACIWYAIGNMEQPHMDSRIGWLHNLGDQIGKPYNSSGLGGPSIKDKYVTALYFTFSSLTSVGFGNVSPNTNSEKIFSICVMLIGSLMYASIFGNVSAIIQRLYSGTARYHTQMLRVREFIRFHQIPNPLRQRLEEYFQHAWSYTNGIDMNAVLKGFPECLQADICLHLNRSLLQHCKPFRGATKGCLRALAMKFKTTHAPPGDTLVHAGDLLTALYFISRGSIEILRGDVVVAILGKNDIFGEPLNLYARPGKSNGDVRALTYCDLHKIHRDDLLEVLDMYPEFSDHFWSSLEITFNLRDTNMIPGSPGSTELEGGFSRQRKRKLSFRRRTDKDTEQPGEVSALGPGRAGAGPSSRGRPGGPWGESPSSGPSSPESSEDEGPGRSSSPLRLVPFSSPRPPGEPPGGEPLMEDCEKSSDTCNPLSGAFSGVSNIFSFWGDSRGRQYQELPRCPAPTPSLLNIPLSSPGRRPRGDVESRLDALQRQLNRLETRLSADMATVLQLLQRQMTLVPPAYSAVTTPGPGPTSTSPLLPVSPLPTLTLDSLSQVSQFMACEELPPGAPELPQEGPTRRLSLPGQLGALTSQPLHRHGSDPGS
Sequence of Glutaminase kidney isoform, mitochondrial (Homo sapiens) (O94925 whole entry, looked up, canonical isoform): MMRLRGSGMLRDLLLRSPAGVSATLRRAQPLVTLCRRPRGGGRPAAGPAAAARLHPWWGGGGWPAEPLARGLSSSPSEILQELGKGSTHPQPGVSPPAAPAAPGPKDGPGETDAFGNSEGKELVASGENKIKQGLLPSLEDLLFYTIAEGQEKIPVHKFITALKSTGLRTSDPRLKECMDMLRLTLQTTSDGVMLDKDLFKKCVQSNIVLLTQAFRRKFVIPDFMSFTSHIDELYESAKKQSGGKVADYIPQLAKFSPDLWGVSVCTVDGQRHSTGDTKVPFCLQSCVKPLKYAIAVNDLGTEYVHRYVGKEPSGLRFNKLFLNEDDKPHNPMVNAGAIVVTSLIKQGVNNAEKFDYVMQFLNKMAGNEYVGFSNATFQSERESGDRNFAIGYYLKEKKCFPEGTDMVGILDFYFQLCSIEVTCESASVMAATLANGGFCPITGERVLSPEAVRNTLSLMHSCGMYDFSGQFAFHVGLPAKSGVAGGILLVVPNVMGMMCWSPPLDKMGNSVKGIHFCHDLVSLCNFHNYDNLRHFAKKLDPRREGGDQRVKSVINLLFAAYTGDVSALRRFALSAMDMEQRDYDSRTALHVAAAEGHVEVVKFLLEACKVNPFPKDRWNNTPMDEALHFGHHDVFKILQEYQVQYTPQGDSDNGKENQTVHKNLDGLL

CCC(C)(C)c1ccc(CC(C)CN2C[C@@H](C)O[C@@H](C)C2)cc1 (some centres undefined)
active: Potency [1] 12.6 µM
inactive: Potency [2] | Potency [3] | Potency [4] | Potency [5]

Nc1ccc(S(=O)(=O)Nc2ccccn2)cc1
inactive: Potency [1] | Potency [2] | Potency [3] | Potency [4] | Potency [5]

C#CCN[C@@H]1CCc2ccccc21
inactive: Potency [1] | Potency [2] | Potency [3] | Potency [4]

N[C@@H](C(=O)N[C@@H]1C(=O)N2C(C(=O)O)=C(Cl)CS[C@H]12)c1ccccc1
inactive: Potency [1] | Potency [2] | Potency [3] | Potency [4]

CC(C)(Sc1cc(C(C)(C)C)c(O)c(C(C)(C)C)c1)Sc1cc(C(C)(C)C)c(O)c(C(C)(C)C)c1
inactive: Potency [1] | Potency [2] | Potency [3] | Potency [4]

CNNCc1ccc(C(=O)NC(C)C)cc1
inactive: Potency [1] | Potency [2] | Potency [4]

Clc1ccccc1CN1CCc2sccc2C1
active: Potency [1] 14.1 µM
inactive: Potency [2] | Potency [4]

Nc1nc(N)c2nc(CNc3ccc(C(=O)NC(CCC(=O)O)C(=O)O)cc3)cnc2n1 (centres undefined)
inactive: Potency [1] | Potency [2] | Potency [5] | outcome [6] | outcome [7] | outcome [8] | outcome [9] | Potency [10]

NC(=O)c1cccc(N)c1
inactive: Potency [1] | outcome [6] | outcome [7] | outcome [8] | outcome [9] | Potency [10]

O=C(O)c1cccnc1
inactive: Potency [1] | Potency [2] | Potency [4]

COc1cccc(N(C)C(=S)Oc2ccc3c(c2)CCCC3)n1
inactive: Potency [2] | Potency [5]
active: Potency [1] 3.16 µM

CC(=O)Oc1ccccc1C(=O)Nc1ncc([N+](=O)[O-])s1
inactive: Potency [1] | activation [11] -1.07%

CC(N)C12CC3CC(CC(C3)C1)C2 (centres undefined)
inactive: Potency [1] | Potency [2] | Potency [4]

CCN1CCCC1CNC(=O)c1cc(S(N)(=O)=O)ccc1OC (centres undefined)
inactive: outcome [6] | outcome [7] | outcome [8] | outcome [9] | Potency [10]
active: Potency [1] 10 µM

O=C(O)CCn1c2c(c3ccccc31)C[C@H](NS(=O)(=O)c1ccc(F)cc1)CC2
inactive: Potency [1] | Potency [2] | Potency [4]

O[C@@H](CNC[C@H](O)[C@H]1CCc2cc(F)ccc2O1)[C@@H]1CCc2cc(F)ccc2O1
inactive: Potency [2]

CNS(=O)(=O)CCc1ccc2[nH]cc(C3CCN(C)CC3)c2c1
inactive: Potency [2]

COc1ncnc(NS(=O)(=O)c2ccc(N)cc2)c1OC
inactive: Potency [1] | Potency [2] | Potency [4]

Oc1c(Cl)cc(Cl)c2cccnc12
inactive: Potency [1] | Potency [2]
active: Potency [4] 3.61 µM | Potency [5] 28.2 µM

O=c1cc(O)c(Cl)c[nH]1
inactive: Potency [1] | Potency [2] | Potency [4]

CCCCS(=N)(=O)CCC(N)C(=O)O (centres undefined)
inactive: Potency [1] | outcome [6] | outcome [7] | outcome [8] | outcome [9] | Potency [10]

NC(N)=NC(N)=NCCc1ccccc1
active: Potency [12] 37.6 µM
inactive: Potency [1] | Potency [2] | Potency [4] | activation [11] 0.778% and 0.59%

COc1c(N2CCNC(C)C2)c(F)cc2c(=O)c(C(=O)O)cn(C3CC3)c12 (centres undefined)
inactive: Potency [1] | Potency [2] | Potency [4]

CN1CCN(c2c(F)cc3c(=O)c(C(=O)O)cn(CCF)c3c2F)CC1
inactive: Potency [1] | Potency [2] | Potency [4]

CCOC(=O)[C@H](CCc1ccccc1)N[C@H]1CS[C@H](c2cccs2)CN(CC(=O)O)C1=O
inactive: Potency [1] | Potency [2] | Potency [4] | Potency [5]

CN(Cc1cc(Br)cc(Br)c1N)C1CCCCC1
active: Potency [1] 3.16 µM | Potency [4] 36.1 µM
inactive: Potency [2]

CN(CCOc1ccc(CC2SC(=O)NC2=O)cc1)c1ccccn1 (centres undefined)
inactive: Potency [1] | Potency [3] | Potency [4] | Potency [5]

OCc1ccc(-c2nn(Cc3ccccc3)c3ccccc23)o1
inactive: Potency [1] | outcome [6] | outcome [7] | outcome [8] | outcome [9] | Potency [10]

CNC(=O)c1cc(Oc2ccc(NC(=O)Nc3ccc(Cl)c(C(F)(F)F)c3)cc2)ccn1
active: Potency [1] 7.08 µM | Potency [4] 12.8 µM | Potency [5] 15.8 µM | Potency [13] 18.7 µM | Potency [15] 9.43 µM
1.39%: viability, percent of control [17]
-0.0117%: viability (% of control) [16]
inactive: Potency [2] | outcome [14]

COc1cc2ncnc(Nc3cccc(Cl)c3)c2cc1OC
inactive: Potency [1] | outcome [6] | outcome [7] | outcome [8] | outcome [9] | Potency [10]

O=P(O)(O)C(O)(Cc1cccnc1)P(=O)(O)O
inactive: Potency [1] | Potency [2] | Potency [4]

O=S(=O)(O)CCS
inactive: Potency [1] | Potency [2] | Potency [4] | Potency [5]
